Screening data (PubChem)
PNC inhibitor: perinucleolar compartment assembly inhibition; PC3M PTB-GFP, PNC prevalence imaging, 16 h; active compounds read low; activity change (PNC), negative = inhibition, % at 10 µM; 140,000 tested, 3.1% active;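 active means readout at or below -70, meaning at least 70% loss of cells showing the perinucleolar compartment, a nuclear body marking cancer cells; inconclusive means readout between -30 and a set limit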;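 further: plate controls were DMSO wells for no effect and camptothecin positive control wells for full effect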
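Read-out is percentage of cells bearing a perinucleolar compartment, from automated 20x imaging of fixed, Hoechst-stained PC3M PTB-GFP cells. Cells were seeded 4 h, then exposed 16 h to compound (23 nl of library stock) in duplicate plates.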
IMPase cell inh: cell-permeable inhibitors of inositol monophosphatase (IMPase). inhibition (IP1 accumulation), % at 46.1 µM. CHO-M1 cells, IP1 accumulation, HTRF TR-FRET ratio. P97697. 120,000 tested, under 10 active; active means well fitted curve in the direction sought with a large enough effect in the signal ratio, not every such curve was filed as active; inconclusive means small, poorly fitted or top-dose-only effect, or a change in a side signal; inactive means no such curve, though single readings can be large or run the other way; the % refers to the signal ratio;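 further: cells stimulated with carbachol in lithium chloride buffer; plate controls were DMSO basal wells for no effect and reference inhibitor wells for full effect; higher means more IMPase inhibition seen as more IP1 and lower FRET ratio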
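Carbachol-driven Gq signalling in CHO-M1 cells (2000/well) generates IP1. Compounds that block IMPase raise IP1 and so reduce the FRET signal from Eu-anti-IP1 and d2-IP1 after a 10 min room-temperature lysis.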
IMPase Li cell: membrane-permeable IMPase blocker, potentiated with lithium; AID 1457; CHO-M1 cells, IP1 TR-FRET (IP-One), carbachol + lithium; Potency, µM (top dose mostly 59.4 µM), for inactives: at the top dose activity, negative = IMPase inhibition, usual class: inhibitors; 210,000 tested, 0.35% active; active means well fitted inhibition curve with a large enough effect; inconclusive means small, poorly fitted or top-dose-only effect; inactive means no such curve, though single readings can be large or run the other way;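 further: IP1 builds up when IMPase is blocked and the TR-FRET signal falls; potency means the concentration at half of the fitted maximal effect; plate controls were basal vehicle for no effect and high inhibitor control for full effect; nearly all actives have a fitted effect of over 50% in size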
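Steps: plate 2000 CHO-M1 cells per well and culture 16–30 h; add compound and lithium; incubate 30 min, 37C; add d2-IP1 tracer and Eu cryptate anti-IP1 antibody in lysis buffer; read after 10 min at room temperature.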
ALDH1A1 inh: ALDH1A1 (human) enzyme inhibition | AID 1030 | 220,000 tested, 7.3% active | Purified ALDH1A1, NADH fluorescence, propionaldehyde substrate | Potency, µM (highest dose often 75.3 µM), for inactives: at the top dose activity, negative = inhibition, most hits filed as inhibitors;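 further: potency means the concentration at half of the fitted maximal effect; plate controls were no enzyme wells and a reference inhibitor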
Target sequence (P00352 whole entry, looked up): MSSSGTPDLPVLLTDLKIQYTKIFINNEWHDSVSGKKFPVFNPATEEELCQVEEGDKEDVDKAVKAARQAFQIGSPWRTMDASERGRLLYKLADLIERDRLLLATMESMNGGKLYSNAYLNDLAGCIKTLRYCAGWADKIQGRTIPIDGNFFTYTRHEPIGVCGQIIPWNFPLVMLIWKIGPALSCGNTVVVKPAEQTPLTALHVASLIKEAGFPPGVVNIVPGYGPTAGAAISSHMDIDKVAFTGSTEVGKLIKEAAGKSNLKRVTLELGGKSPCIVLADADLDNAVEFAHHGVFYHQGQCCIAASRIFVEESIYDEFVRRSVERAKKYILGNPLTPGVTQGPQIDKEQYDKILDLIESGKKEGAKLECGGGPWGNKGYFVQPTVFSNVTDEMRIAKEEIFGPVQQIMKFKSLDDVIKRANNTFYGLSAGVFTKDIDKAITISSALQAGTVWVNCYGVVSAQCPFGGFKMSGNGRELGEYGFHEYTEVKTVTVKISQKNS
HPGD inh: blocks human HPGD enzyme activity; P15428; purified HPGD, NADH fluorescence kinetic, PGE2 substrate; Potency, µM, for inactives: at the highest dose activity change, negative = inhibition, usual class: inhibitors; 150,000 tested, 4.3% active; further: potency means the concentration at half of the fitted maximal effect
Target sequence (P15428 whole entry, looked up): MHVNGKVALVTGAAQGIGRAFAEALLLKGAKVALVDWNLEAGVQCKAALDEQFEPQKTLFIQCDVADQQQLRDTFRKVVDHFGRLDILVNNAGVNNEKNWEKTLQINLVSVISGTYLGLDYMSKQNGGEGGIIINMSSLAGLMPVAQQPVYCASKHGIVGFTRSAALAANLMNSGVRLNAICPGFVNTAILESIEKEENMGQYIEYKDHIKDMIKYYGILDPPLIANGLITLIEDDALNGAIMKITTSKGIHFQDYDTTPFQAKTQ
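20 nM HPGD preincubated 15 min at room temperature with compound in 50 mM Tris-HCl pH 8, 0.01% Tween 20. Started with 1 mM NAD+ and 30 uM prostaglandin E2; NADH fluorescence (360/450 nm) read 5 times over 30-s intervals, last minus first.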
Starred values were filed as active, the others as inactive; [ ] = dose if it differs, or a comment. This is a sample that favours compounds with a hit; in the whole collection about 11% have one here. Unless noted, the call rests on the fitted dose curve; in most records, active means well fitted inhibition curve with a large enough effect (not every such curve was filed as active); inconclusive means small, poorly fitted or top-dose-only effect, or another doubt; inactive means no such curve, though single readings can be large or run the other way. Unless noted, on the % scale 0 is the no-effect control and ±100 the full control effect.

How did Cc1ccc(N=C2C(=S)N(c3ccc(C)cc3)C(=N)N2/N=C/c2ccc(Cl)cc2)cc1 do in these assays?
PNC inhibitor: -25; IMPase cell inh: 21; IMPase Li cell: 4%; ALDH1A1 inh: inconclusive; HPGD inh: 35µM*

Results for COc1ccccc1C(C)NCC(=O)Nc1ccccc1C(F)(F)F (stereo not given) ?
PNC inhibitor: -116*; IMPase Li cell: 2%; ALDH1A1 inh: -5%; HPGD inh: inconclusive

What do the screens show for `O=C1c2cccc3cccc(c23)C(=O)N1CC1CCCO1` (stereo not given)?
IMPase Li cell: 6%; ALDH1A1 inh: inconclusive

Results for Cc1nc2cnc(Oc3ccccc3)nc2n(Cc2cccs2)c1=O ?
IMPase Li cell: 12%; ALDH1A1 inh: inconclusive

Results for COc1ccc(CCN2C(=O)CC(C(N)=O)SC2=Nc2ccccc2)cc1OC (stereo not given) ?
PNC inhibitor: inconclusive; IMPase cell inh: -2; IMPase Li cell: -1%[38.3 µM]; ALDH1A1 inh: 14µM*; HPGD inh: -9%

How did O=C(NCc1cccnc1)c1ccc(-c2cc(Cl)ccc2Cl)o1 do in these assays?
IMPase Li cell: 9%; ALDH1A1 inh: 7.1µM*

How did COc1ccc(NC(=O)C(=O)NCc2ccco2)c(OC)c1 do in these assays?
IMPase cell inh: 1

Results for COc1ccc(N2C=C3C(=O)C(C)(OC(=O)C4CCCC4)C(=O)C=C3C=C2c2ccsc2)cc1 (stereo not given) ?
IMPase Li cell: 5%; ALDH1A1 inh: inconclusive; HPGD inh: -17%

Results for COc1ccc(-c2noc(CN3CCOCC3)n2)cc1OC ?
PNC inhibitor: 25; IMPase cell inh: -6; IMPase Li cell: 15%[38.3 µM]; ALDH1A1 inh: 22µM*; HPGD inh: -2%

Results for CC(=O)OC1CC2C(C)(C)C(O)CC(O)[C@@]2(C)C2CC[C@@]3(C)C(=CC(=O)OC3c3ccoc3)[C@]12C (stereo not given in full) ?
IMPase Li cell: 20%; ALDH1A1 inh: inconclusive; HPGD inh: 20µM*

How did CC(C)(C)CC(=O)NC(=S)Nc1ccccc1C(F)(F)F do in these assays?
PNC inhibitor: 49; IMPase cell inh: 5; IMPase Li cell: 15%[38.3 µM]; ALDH1A1 inh: -7%; HPGD inh: 25µM*

Results for CCOC(=O)c1c(Nc2ccc(C)cc2)nnc(-c2ccccc2)c1-c1ccccc1 ?
IMPase cell inh: -1

How did COc1ccc(-n2c(=O)cnc3cnc(OC)nc32)cc1 do in these assays?
IMPase Li cell: -2%; ALDH1A1 inh: 22µM*

Results for COc1ccc(O)c(/C=N/NC(=S)Nc2cccc(S(=O)(=O)N(C)C)c2)c1 ?
PNC inhibitor: 60; IMPase Li cell: -15%; ALDH1A1 inh: inconclusive; HPGD inh: inconclusive

What do the screens show for `O=C(NNC(=S)Nc1ccc(Cl)c(Cl)c1)c1ccccn1`?
IMPase Li cell: -3%; ALDH1A1 inh: 3.2µM*

What do the screens show for `FC(F)(F)c1cccc(NC(=S)NNC(=S)Nc2cccc(C(F)(F)F)c2)c1`?
ALDH1A1 inh: 1.6µM*

How did O=C(c1ccncc1)N1CCC2(CCCN(c3ncccn3)C2)CC1 do in these assays?
IMPase Li cell: -13%; ALDH1A1 inh: 8%; HPGD inh: -17%

Results for CC(C)c1cccc2nc3c(c(C(C)(C)C)c12)Cn1c-3cccc1=O ?
IMPase Li cell: -13%; ALDH1A1 inh: inconclusive; HPGD inh: inconclusive

How did Brc1nc(Br)n(Cc2ccccc2)n1 do in these assays?
IMPase Li cell: 4%; ALDH1A1 inh: 8%

What do the screens show for `NC(=O)c1ccsc1NC(=O)C1CCCN1S(=O)(=O)c1ccc(Cl)cc1` (stereo not given)?
PNC inhibitor: 67; IMPase cell inh: 0; IMPase Li cell: 13%[38.3 µM]; ALDH1A1 inh: inconclusive; HPGD inh: inconclusive

Results for COc1ccccc1-c1ccc2ncnc(N3CCN(C)CC3)c2c1 ?
IMPase Li cell: 32%; ALDH1A1 inh: inconclusive; HPGD inh: inconclusive

What do the screens show for `CC(C)Cn1c(SCC(=O)N2CCCCC2)nc2ccccc2c1=O`?
PNC inhibitor: 43; IMPase cell inh: 2; IMPase Li cell: 3%; ALDH1A1 inh: 22µM*; HPGD inh: -10%

What do the screens show for `COc1ccc(OC)c(S(=O)(=O)Nc2ccc(O)c(Sc3ncn[nH]3)c2)c1`?
PNC inhibitor: -28; IMPase cell inh: 13; IMPase Li cell: 5%[38.3 µM]; ALDH1A1 inh: 7%; HPGD inh: 22µM*

What do the screens show for `O=[N+]([O-])c1cc(-c2cnc3ccccc3n2)ccc1Oc1ccc(Br)cc1`?
PNC inhibitor: -106*; IMPase cell inh: 3; IMPase Li cell: 8%[38.3 µM]; ALDH1A1 inh: -11%; HPGD inh: -5%

Results for CCn1c(=S)[nH]c2cc(S(=O)(=O)N3CCCCC3)ccc21 ?
PNC inhibitor: -25; IMPase cell inh: 28; IMPase Li cell: -9%[38.3 µM]; ALDH1A1 inh: 7.1µM*; HPGD inh: -20%

Results for CCCNC(=O)[C@H]1O[C@@H]1C(=O)N[C@H](C(=O)N1CCC[C@H]1C(=O)OC)[C@@H](C)CC ?
IMPase Li cell: 1%; ALDH1A1 inh: 8%

What do the screens show for `COc1ccc(Cl)cc1NC(=S)NCc1ccco1`?
PNC inhibitor: -8; IMPase cell inh: -13; IMPase Li cell: -2%[38.3 µM]; ALDH1A1 inh: 4%; HPGD inh: 13µM*

What do the screens show for `O=C(Nc1ccc(Cl)cc1)C1CCN(S(=O)(=O)c2ccc(Br)s2)CC1`?
IMPase cell inh: 11

Results for O=C(Nc1ccccc1C(=O)OCC(=O)c1c[nH]c2ccccc12)c1ccco1 ?
PNC inhibitor: 59; IMPase cell inh: 9; IMPase Li cell: 6%; ALDH1A1 inh: inconclusive; HPGD inh: -27%

Results for Cc1csc(SCC(=O)Nc2cccc(S(=O)(=O)N3CCCC3)c2)n1 ?
PNC inhibitor: -23; IMPase cell inh: -1; IMPase Li cell: 25%[38.3 µM]; ALDH1A1 inh: 25µM*; HPGD inh: -1%
